Drawing on ChEMBL document CHEMBL4513146, “CO-ADD screening of Karazin Kharkiv National University (Ukraine) compounds”, this text covers Inhibition for 39 compounds.

Entries with a potency or affinity are not part of this list.

For the assay, the system named is Klebsiella pneumoniae. The following applies: Concentration 32 ug.mL-1;; ASSAY_TEST Inhibition of Bacterial Growth; detection method Absorption (OD600); MEDIA CAMHB; plate type 384well; NBS; CORNING #3640; time 18 hr.
Consider `CCc1ccccc1Sc1nccn2c(=O)n(CC(=O)Nc3ccc(C)cc3)nc12`, for which the Inhibition was -4.69%.

Take `Cc1ccc(Nc2cc(C)n3c(=O)n(CCOc4ccc(F)cc4)nc3n2)cc1`: the Inhibition was determined as 19.26%.

For `COc1ccc(OC)c(NC(=O)Cn2nc3c(SCc4ccc(Cl)cc4)nccn3c2=O)c1`, the Inhibition stood at 1.59%.

On to `COc1cccc(-n2ccn3c(SCC(=O)Nc4ccc(F)cc4F)nnc3c2=O)c1`, for which the Inhibition was 3.3%.

Regarding `COc1ccccc1Cn1c(=O)c2sccc2n2c(=O)n(Cc3cccc(C)c3)nc12`, the Inhibition turned out to be 9.07%.

With `CSc1ccc(-c2noc(Cn3nc4ccc(-c5ccccc5)nn4c3=O)n2)cc1`, the Inhibition is recorded as -3.08%.

On to `O=C(Cn1nc2ccc(C(=O)NCc3ccccc3)cn2c1=O)Nc1ccc2c(c1)OCO2`, for which the Inhibition is 7.16%.

Regarding `Cc1ccc(-c2noc(Cn3nc4ccc(-c5ccccc5)nn4c3=O)n2)cc1`, the Inhibition amounted to 1.24%.

Take `O=C(Cn1nc2c(N3CCOCC3)nc3ccccc3n2c1=O)NCc1ccccc1Cl`: the Inhibition is -0.61%.

Regarding `O=C(CSc1nnc2c3cc(-c4ccccc4)nn3ccn12)NCc1ccccc1Cl`, the Inhibition is 7.7%.

Regarding `COc1ccc(NC(=O)c2ccc3nn(CC(=O)Nc4ccc(C)c(F)c4)c(=O)n3c2)cc1`, the Inhibition worked out at 0.39%.

Regarding `Cc1cccc(Oc2nccn3c(=O)n(CC(=O)NCCCc4ccccc4)nc23)c1C`, the Inhibition is on record as 15.41%.

`Cc1ccc(NC(=O)Cn2nc3ccc(SC(C)C)nn3c2=O)c(C)c1`: the Inhibition is 11.09%.

As to `Cc1ccc(-c2ccc3nn(CC(=O)Nc4ccc(Cl)cc4)c(=O)n3n2)cc1C`, the Inhibition was 17.23%.

Regarding `Cc1ccc(Oc2nccn3c(=O)n(CC(=O)Nc4ccc(Br)cc4F)nc23)cc1`, the Inhibition is 2.41%.

For the compound `COc1cccc(Oc2nccn3c(=O)n(CC(=O)NCc4ccc(SC)cc4)nc23)c1`, the Inhibition was determined as 15.38%.

Regarding `CCc1nnc2c(S(=O)(=O)N(Cc3cccc(F)c3)c3ccc(F)cc3)cccn12`, the Inhibition is listed as -0.41%.

Take `Cc1nnc2c(SCC(=O)Nc3cccc(Br)c3)nc3ccccc3n12`: the Inhibition came out at 10.33%.

In the case of `CCCCc1ccc(NC(=O)Cn2nc3c(Sc4ccccc4CC)nccn3c2=O)cc1`, the Inhibition is given as -8.8%.

For `CCCNC(=O)Cn1nc2cc(C)nc(Nc3cc(C)cc(C)c3)n2c1=O`, the Inhibition worked out at 18.12%.

In the case of `COc1cccc(Oc2nccn3c(=O)n(CC(=O)Nc4cc(F)ccc4F)nc23)c1`, the Inhibition is recorded as 3.2%.

Regarding `COc1ccc(Cl)cc1NC(=O)CSc1nnc2c(=O)n(-c3ccccc3)ccn12`, the Inhibition is 11.41%.

As for `Cc1ccc(-n2ccn3c(SCC(=O)Nc4ccc5c(c4)OCCO5)nnc3c2=O)cc1C`, the Inhibition amounted to 9.68%.

As to `Cc1ccc(Cl)cc1NC(=O)CSc1nc2ccccc2n2c(C)nnc12`, the Inhibition came out at 2.82%.

For `Cc1ccc(C)c(NC(=O)Cn2nc3c(SCc4ccc(Cl)cc4)nccn3c2=O)c1`, the Inhibition is on record as 13.13%.

With `O=S(=O)(c1ccc2nncn2c1)N(Cc1ccccc1F)c1cccc(F)c1`, the Inhibition is reported as -5.56%.

Turning to `CC(C)CCNC(=O)Cn1nc2n(CC(C)C)c(=O)c3sccc3n2c1=O`, the Inhibition is recorded as 9.99%.

As for `Cc1ccc(NC(=O)Cn2nc3cc(C)nc(Nc4ccc(F)cc4)n3c2=O)cc1`, the Inhibition turned out to be 11.23%.

In the case of `COc1cccc(CN(c2cc(C)cc(C)c2)S(=O)(=O)c2cccn3c(C)nnc23)c1`, the Inhibition is recorded as -4.31%.

For the compound `Cc1ccc(S(=O)(=O)Nc2ccc3nnc(-c4ccccc4)n3n2)cc1C`, the Inhibition came to 0.88%.

As to `CC(C)(C)OC(=O)CN(c1ccc2c(c1)OCCO2)S(=O)(=O)c1ccc2nncn2c1`, the Inhibition was 11.52%.

With `CCOC(=O)c1ccc(NC(=O)Cn2nc3c4cc(-c5ccc(C)c(C)c5)nn4ccn3c2=O)cc1`, the Inhibition is reported as 1.25%.

`CCC(Sc1nnc2c(=O)n(-c3cccc(OC)c3)ccn12)C(=O)Nc1ccccc1C` (centres undefined): the Inhibition was determined as 4.33%.

Take `O=C(Cn1nc2c(Sc3cccc(F)c3)nccn2c1=O)N1CCN(c2ccccc2)CC1`: the Inhibition was found to be 4.19%.

Turning to `Cc1nnc2ccc(S(=O)(=O)N(Cc3cccc(F)c3)c3cc(F)cc(F)c3)cn12`, the Inhibition is recorded as 10.98%.

For the compound `Cc1cc(C)c(NC(=O)Cn2nc3c4cc(-c5ccc(C)c(C)c5)nn4ccn3c2=O)c(C)c1`, the Inhibition is recorded as 5.52%.

Consider `CCCCc1ccc(NC(=O)Cn2nc3ccc(-c4ccc(C)c(C)c4)nn3c2=O)cc1`, for which the Inhibition came out at 1.79%.

With `COc1ccc(C)cc1NC(=O)Cn1nc2ccc(SCc3ccc(Cl)cc3)nn2c1=O`, the Inhibition is recorded as -0.56%.

Turning to `Cc1nnc2c(=O)n(CC(=O)Nc3ccc(F)cc3F)c3ccccc3n12`, the Inhibition turned out to be 12.43%.
